Results published in PubChem BioAssay (EPA / NIEHS).
Activity calls are given as the source filed them. Rule for the calls: active = hit-call score of the fitted dose curve at least 0.9, where 1 is the maximum; inactive = score below 0.9.

What was measured:
Settings in all cases: mRNA level, 48 h; actives raise or lower the signal
[1] = read-out: Fatty acid synthase (Homo sapiens) (UniProt P49327); test: LTEA_HepaRG_FASN: Life Technologies and Expression Analysis (LTEA) Assay for Fatty Acid Synthase (FASN) using HepaRG (AID 2283448)
Summary of the method: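 FASN expression changes, up or down relative to 0.5% DMSO, were measured by qRT-PCR in human HepaRG cells after 48 h treatment with chemicals at eight concentrations (half-log steps from 100 uM).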

[2] = read-out: Cyclin Dependent Kinase Inhibitor 1A (CDKN1A), CDKN1A (gene 1026); test: LTEA_HepaRG_CDKN1A: Life Technologies and Expression Analysis (LTEA) Assay for Cyclin Dependent Kinase Inhibitor 1A (CDKN1A) using HepaRG (AID 2283450)
Summary of the method: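 Cryopreserved HepaRG cells were plated and cultured 48 h, then switched to serum-free induction medium. Chemicals (eight half-log concentrations, top 100 uM, 0.5% DMSO) were applied for 48 h. Lysates underwent qRT-PCR for CDKN1A with housekeeping normalization.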

[3] = read-out: Cyclin D1 (CCND1), CCND1 (gene 595); test: LTEA_HepaRG_CCND1: Life Technologies and Expression Analysis (LTEA) Assay for Cyclin D1 (CCND1) using HepaRG (AID 2283451)
Summary of the method: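 Human liver HepaRG line; 48 h dosing, 8 conc. ≤100 uM, 0.5% DMSO; TaqMan qRT-PCR mRNA, 3 housekeeping genes; bidirectional curve fit vs DMSO.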

[4] = read-out: flavin-containing dimethylaniline monooxygenases 3 (FMO3), FMO3 (gene 2328); test: LTEA_HepaRG_FMO3: Life Technologies and Expression Analysis (LTEA) Assay for flavin-containing dimethylaniline monooxygenases 3 (FMO3) using HepaRG (AID 2283453)
Summary of the method: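 Differentiated HepaRG cells in serum-free induction medium, exposed 48 h in duplicate to 8 half-log concentrations up to 100 uM in 0.5% DMSO. FMO3 mRNA by qRT-PCR, normalized to ACTB, GAPDH, POLR2A; bidirectional fit vs DMSO.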

[5] = read-out: Cytochrome P450 (CYP1A1), CYP1A1 (gene 1543); test: LTEA_HepaRG_CYP1A1: Life Technologies and Expression Analysis (LTEA) Assay for Cytochrome P450 (CYP1A1) using HepaRG (AID 2283454)
Summary of the method: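 Induction of CYP1A1 mRNA in a human hepatic cell line was measured 48 h after dosing, with 1 mM phenobarbital as induction positive control and 0.5% DMSO vehicle as baseline for bidirectional curve fitting.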

[6] = read-out: CFLAR gene, CFLAR (gene 8837); test: LTEA_HepaRG_CFLAR: Life Technologies and Expression Analysis (LTEA) Assay for CFLAR gene using HepaRG (AID 2283455)
Summary of the method: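 HepaRG cells were plated for 48 h, switched to serum-free induction medium, then exposed in duplicate for 48 h to 8 concentrations (top 100 uM, half-log steps, 0.5% DMSO). CFLAR mRNA was measured by qRT-PCR, normalized to ACTB, GAPDH and POLR2A.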

[7] = read-out: Forkhead box O1 (FOXO1), FOXO1 (gene 2308); test: LTEA_HepaRG_FOXO1: Life Technologies and Expression Analysis (LTEA) Assay for Forkhead box O1 (FOXO1) using HepaRG (AID 2283456)
Summary of the method: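 Differentiated human HepaRG cells in serum-free induction medium were exposed in duplicate for 48 h to eight half-log concentrations (top 100 uM, 0.5% DMSO). FOXO1 mRNA was measured by TaqMan qRT-PCR, normalised to ACTB, GAPDH and POLR2A, and fitted bidirectionally against DMSO.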

[8] = read-out: growth arrest and DNA damage 45 (GADD45A), GADD45A (gene 1647); test: LTEA_HepaRG_GADD45A: Life Technologies and Expression Analysis (LTEA) Assay for growth arrest and DNA damage 45 (GADD45A) using HepaRG (AID 2283458)
Summary of the method: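 Cells plated and cultured 48 h, switched to serum-free induction medium, then dosed for 48 h (100 uM top, half-log dilutions, 0.5% DMSO). RNA was isolated and transcript measured by Fluidigm qRT-PCR.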

[9] = read-out: Forkhead box O3 (FOXO3), FOXO3 (gene 2309); test: LTEA_HepaRG_FOXO3: Life Technologies and Expression Analysis (LTEA) Assay for Forkhead box O3 (FOXO3) using HepaRG (AID 2283459)
Summary of the method: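 Differentiated human HepaRG cells in serum-free induction medium were exposed in duplicate for 48 h to eight half-log concentrations up to 100 uM in 0.5% DMSO. FOXO3 mRNA was quantified by qRT-PCR, normalized to ACTB, GAPDH and POLR2A, with bidirectional fitting versus DMSO.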

[10] = read-out: ABC Transporter (ABCB1), ABCB1 (gene 5243); test: LTEA_HepaRG_ABCB1: Life Technologies and Expression Analysis (LTEA) Assay for ABC Transporter (ABCB1) using HepaRG (AID 2283460)
Summary of the method: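 Differentiated human HepaRG cells, plated 48 h then switched to serum-free induction medium, were exposed in duplicate to eight half-log concentrations up to 100 uM in 0.5% DMSO for 48 h. ABCB1 mRNA was measured by TaqMan qRT-PCR, normalized to ACTB/GAPDH/POLR2A.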

[11] = read-out: growth arrest and DNA damage 45 (GADD45B), GADD45B (gene 4616); test: LTEA_HepaRG_GADD45B: Life Technologies and Expression Analysis (LTEA) Assay for growth arrest and DNA damage 45 (GADD45B) using HepaRG (AID 2283461)
Summary of the method: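 Values are bidirectional concentration-response fits against 0.5% DMSO controls. Underlying data: qRT-PCR mRNA levels in human HepaRG liver cells treated 48 h in serum-free induction medium, eight concentrations topping at 100 uM.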

[12] = read-out: ABC Transporter (ABCC3), ABCC3 (gene 8714); test: LTEA_HepaRG_ABCC3: Life Technologies and Expression Analysis (LTEA) Assay for ABC Transporter (ABCC3) using HepaRG (AID 2283462)
Summary of the method: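 Differentiated HepaRG liver cells receive test chemicals at eight concentrations (max 100 uM) for 48 h. Expression of ABCC3 is quantified by qRT-PCR against ACTB, GAPDH and POLR2A, and activity is fitted in both directions against the DMSO control.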

[13] = read-out: ABC Transporter (ABCB11), ABCB11 (gene 8647); test: LTEA_HepaRG_ABCB11: Life Technologies and Expression Analysis (LTEA) Assay for ABC Transporter (ABCB11) using HepaRG (AID 2283463)
Summary of the method: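 Differentiated human HepaRG cells were exposed for 48 h in serum-free induction medium to eight half-log concentrations up to 100 uM in 0.5% DMSO. ABCB11 mRNA was quantified by qRT-PCR, normalized to ACTB, GAPDH and POLR2A, and fitted bidirectionally versus DMSO.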

[14] = read-out: ABC Transporter (ABCC2), ABCC2 (gene 1244); test: LTEA_HepaRG_ABCC2: Life Technologies and Expression Analysis (LTEA) Assay for ABC Transporter (ABCC2) using HepaRG (AID 2283464)
Summary of the method: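 Gene expression of ABCC2 was determined by qRT-PCR in HepaRG cells exposed 48 h to chemicals (highest 100 uM, half-log dilutions). Activity was fitted in both directions relative to 0.5% DMSO vehicle.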

[15] = read-out: Broad substrate specificity ATP-binding cassette transporter ABCG2 (Homo sapiens) (UniProt Q9UNQ0); test: LTEA_HepaRG_ABCG2: Life Technologies and Expression Analysis (LTEA) Assay for ABC Transporter (ABCG2) using HepaRG (AID 2283465)
Summary of the method: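 Differentiated HepaRG cells in serum-free induction medium were exposed for 48 h, in duplicate, to eight half-log concentrations up to 100 uM in 0.5% DMSO. ABCG2 mRNA was measured by TaqMan qRT-PCR, normalized to ACTB, GAPDH and POLR2A, and fitted bidirectionally versus DMSO.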

[16] = read-out: ATP-citrate lyase (ACLY), ACLY (gene 47); test: LTEA_HepaRG_ACLY: Life Technologies and Expression Analysis (LTEA) Assay for ATP-citrate lyase (ACLY) using HepaRG (AID 2283466)
Summary of the method: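 Differentiated human HepaRG cells in serum-free induction medium exposed 48 h, in duplicate, to eight half-log concentrations from 100 uM top in 0.5% DMSO; ACLY mRNA measured by qRT-PCR, normalized to ACTB, GAPDH, POLR2A, fitted bidirectionally versus DMSO.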

[17] = read-out: Peroxisomal acyl-coenzyme A oxidase 1 (ACOX1) gene, ACOX1 (gene 51); test: LTEA_HepaRG_ACOX1: Life Technologies and Expression Analysis (LTEA) Assay for Peroxisomal acyl-coenzyme A oxidase 1 (ACOX1) gene using HepaRG (AID 2283467)
Summary of the method: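 Differentiated human HepaRG cells were exposed in duplicate for 48 h in serum-free induction medium to eight half-log concentrations up to 100 uM in 0.5% DMSO. ACOX1 mRNA was then quantified by TaqMan qRT-PCR, normalized to ACTB, GAPDH and POLR2A.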

[18] = read-out: catalase (CAT), CAT (gene 847); test: LTEA_HepaRG_CAT: Life Technologies and Expression Analysis (LTEA) Assay for catalase (CAT) using HepaRG (AID 2283452);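 note: TaqMan qRT-PCR signal normalized to ACTB GAPDH and POLR2A housekeeping genes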
Summary of the method: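 Differentiated HepaRG cells in serum-free induction medium were dosed 48 h in duplicate, eight half-log concentrations from 100 uM in 0.5% DMSO. Transcript measured by TaqMan qRT-PCR, normalised to ACTB/GAPDH/POLR2A, fitted bidirectionally against DMSO.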

[19] = read-out: Cyclin D2 (CCND2), CCND2 (gene 894); test: LTEA_HepaRG_CCND2: Life Technologies and Expression Analysis (LTEA) Assay for Cyclin D2 (CCND2) using HepaRG (AID 2283449);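 note: CCND2 transcript measured by TaqMan qRT-PCR and normalised to three housekeeping genes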
Summary of the method: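 Differentiated human HepaRG cells were exposed for 48 h in serum-free induction medium to eight half-log concentrations topping at 100 uM (0.5% DMSO vehicle). CCND2 mRNA was quantified by TaqMan qRT-PCR, normalised to ACTB, GAPDH and POLR2A, and fitted bidirectionally against DMSO.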

Measured: AC50

Sequence of Fatty acid synthase (Homo sapiens) (P49327 whole entry, looked up): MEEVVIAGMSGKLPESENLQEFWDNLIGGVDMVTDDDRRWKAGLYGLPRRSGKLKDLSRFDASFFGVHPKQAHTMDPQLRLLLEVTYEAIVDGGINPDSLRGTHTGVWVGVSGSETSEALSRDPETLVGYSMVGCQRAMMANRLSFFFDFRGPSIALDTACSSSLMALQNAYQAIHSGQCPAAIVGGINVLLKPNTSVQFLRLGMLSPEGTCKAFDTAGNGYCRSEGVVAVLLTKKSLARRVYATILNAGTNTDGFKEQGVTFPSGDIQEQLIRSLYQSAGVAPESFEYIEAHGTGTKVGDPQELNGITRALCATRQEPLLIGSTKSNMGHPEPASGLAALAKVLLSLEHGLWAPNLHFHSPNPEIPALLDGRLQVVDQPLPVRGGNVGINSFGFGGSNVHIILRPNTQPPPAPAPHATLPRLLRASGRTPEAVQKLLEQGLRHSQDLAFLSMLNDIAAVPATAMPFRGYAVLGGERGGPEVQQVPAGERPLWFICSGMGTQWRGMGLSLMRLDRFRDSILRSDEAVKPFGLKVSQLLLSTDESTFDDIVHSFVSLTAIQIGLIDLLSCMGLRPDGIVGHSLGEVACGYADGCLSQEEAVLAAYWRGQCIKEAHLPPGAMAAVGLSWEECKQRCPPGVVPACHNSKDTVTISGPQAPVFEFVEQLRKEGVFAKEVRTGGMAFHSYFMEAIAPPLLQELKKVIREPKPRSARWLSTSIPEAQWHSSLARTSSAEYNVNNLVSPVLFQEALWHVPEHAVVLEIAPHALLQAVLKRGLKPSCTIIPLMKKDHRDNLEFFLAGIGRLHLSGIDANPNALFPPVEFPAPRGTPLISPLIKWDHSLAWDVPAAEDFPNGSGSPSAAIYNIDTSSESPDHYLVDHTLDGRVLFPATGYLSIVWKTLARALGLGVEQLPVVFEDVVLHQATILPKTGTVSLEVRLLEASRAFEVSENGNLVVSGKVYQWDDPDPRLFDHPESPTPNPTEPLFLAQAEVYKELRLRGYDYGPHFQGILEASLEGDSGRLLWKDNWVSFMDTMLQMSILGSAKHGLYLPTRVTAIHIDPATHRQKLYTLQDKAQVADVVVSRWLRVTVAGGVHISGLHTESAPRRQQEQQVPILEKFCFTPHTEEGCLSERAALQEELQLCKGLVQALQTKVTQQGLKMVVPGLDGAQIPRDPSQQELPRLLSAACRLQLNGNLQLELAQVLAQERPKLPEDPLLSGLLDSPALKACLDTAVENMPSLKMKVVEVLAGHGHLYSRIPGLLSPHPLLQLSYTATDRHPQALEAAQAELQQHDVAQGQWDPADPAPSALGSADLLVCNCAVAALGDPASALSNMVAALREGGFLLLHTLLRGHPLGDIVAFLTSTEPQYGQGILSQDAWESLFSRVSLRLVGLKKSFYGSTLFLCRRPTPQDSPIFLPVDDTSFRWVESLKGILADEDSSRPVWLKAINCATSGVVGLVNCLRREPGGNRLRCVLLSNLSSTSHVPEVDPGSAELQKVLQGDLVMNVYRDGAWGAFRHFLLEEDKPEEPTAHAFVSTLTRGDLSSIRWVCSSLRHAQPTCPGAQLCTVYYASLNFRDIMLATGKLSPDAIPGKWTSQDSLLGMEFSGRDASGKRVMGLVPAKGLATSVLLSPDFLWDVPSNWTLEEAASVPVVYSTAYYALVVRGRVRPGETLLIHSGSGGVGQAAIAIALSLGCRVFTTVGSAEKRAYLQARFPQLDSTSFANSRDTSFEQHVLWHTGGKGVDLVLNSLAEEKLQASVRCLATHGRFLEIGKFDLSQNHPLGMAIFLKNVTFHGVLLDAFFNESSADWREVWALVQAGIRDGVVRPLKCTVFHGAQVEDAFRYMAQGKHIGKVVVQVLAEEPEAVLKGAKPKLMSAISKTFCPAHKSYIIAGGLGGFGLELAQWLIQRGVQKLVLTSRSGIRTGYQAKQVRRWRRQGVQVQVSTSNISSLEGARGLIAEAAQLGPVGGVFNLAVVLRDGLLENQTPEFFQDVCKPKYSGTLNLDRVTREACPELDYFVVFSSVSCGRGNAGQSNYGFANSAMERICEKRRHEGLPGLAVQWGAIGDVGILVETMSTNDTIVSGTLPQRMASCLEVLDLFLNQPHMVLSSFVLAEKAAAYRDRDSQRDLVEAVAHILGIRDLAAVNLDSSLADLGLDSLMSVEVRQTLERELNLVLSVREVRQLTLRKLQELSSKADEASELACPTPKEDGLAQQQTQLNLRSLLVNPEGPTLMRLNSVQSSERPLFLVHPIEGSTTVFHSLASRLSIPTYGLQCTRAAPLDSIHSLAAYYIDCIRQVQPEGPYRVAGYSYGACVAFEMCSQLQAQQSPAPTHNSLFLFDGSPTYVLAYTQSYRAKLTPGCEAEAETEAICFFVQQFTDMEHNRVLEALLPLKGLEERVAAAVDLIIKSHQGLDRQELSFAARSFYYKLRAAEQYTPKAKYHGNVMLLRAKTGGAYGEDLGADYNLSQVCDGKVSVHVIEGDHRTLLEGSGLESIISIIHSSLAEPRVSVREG
Sequence of Broad substrate specificity ATP-binding cassette transporter ABCG2 (Homo sapiens) (Q9UNQ0 whole entry, looked up): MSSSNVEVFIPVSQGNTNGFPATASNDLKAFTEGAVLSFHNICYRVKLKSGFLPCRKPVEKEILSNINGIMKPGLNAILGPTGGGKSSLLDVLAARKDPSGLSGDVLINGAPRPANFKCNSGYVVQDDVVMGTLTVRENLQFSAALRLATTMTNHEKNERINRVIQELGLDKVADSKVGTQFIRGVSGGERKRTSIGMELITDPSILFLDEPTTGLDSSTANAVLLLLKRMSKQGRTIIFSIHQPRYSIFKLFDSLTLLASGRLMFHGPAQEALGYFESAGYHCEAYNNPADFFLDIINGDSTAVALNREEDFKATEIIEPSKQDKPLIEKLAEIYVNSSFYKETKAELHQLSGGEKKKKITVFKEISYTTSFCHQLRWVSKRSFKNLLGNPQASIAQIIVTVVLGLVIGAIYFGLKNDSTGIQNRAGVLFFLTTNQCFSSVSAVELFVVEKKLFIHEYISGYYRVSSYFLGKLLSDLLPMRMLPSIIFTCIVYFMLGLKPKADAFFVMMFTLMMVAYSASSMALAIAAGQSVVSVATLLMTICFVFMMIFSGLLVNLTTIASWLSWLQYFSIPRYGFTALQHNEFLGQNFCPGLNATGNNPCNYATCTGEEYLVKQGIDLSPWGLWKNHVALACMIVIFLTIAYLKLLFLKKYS

O=C(O)Cc1ccccc1Nc1c(Cl)cccc1Cl
active: [5] 76.4 µM | [10] 6.67 µM | [14] 13 µM
not listed: [18] | [19]
inactive: all other assays above

Nc1ccccc1N
inactive: [3] | [15]
active: [1] 71.4 µM | [2] 50 µM | [18] 61.7 µM | [4] 63.7 µM | [5] 3.28 µM | [6] 61.4 µM | [7] 82.2 µM | [8] 50 µM | [9] 63.3 µM | [10] 68.9 µM | [11] 50 µM | [12] 71.9 µM | [14] 71 µM | [17] 62.3 µM

COc1cc(C=O)ccc1O
not listed: [6] | [18]
inactive: all other assays above

CCNc1cccc(C)c1
active: [5] 50 µM
not listed: [6] | [18]
inactive: all other assays above

CCCCN(CCCC)CCCC
not listed: [6] | [18]
inactive: all other assays above

O=c1[nH]cc(F)c(=O)[nH]1
active: [2] 35.5 µM | [4] 36.3 µM | [13] 64 µM
not listed: [6] | [18] | [19]
inactive: all other assays above

Cc1c(C(=O)O)c(O)cc2c1C(=O)c1c(O)c([C@@H]3O[C@H](CO)[C@@H](O)[C@H](O)[C@H]3O)c(O)c(O)c1C2=O
not listed: [6] | [18]
inactive: all other assays above

CC(=O)OCCOCCOCCOC(C)=O
not listed: [6] | [18]
inactive: all other assays above
